Laboratory results reported in PubChem BioAssay (NCI).
Values joined by “and” are separate entries in the source; they are usually repeats but may differ in a detail not shown here. Equal values may be shown once. This is part of a sample that, as a whole, favours compounds with a hit. Of some 83,000 tested, about 20% had one in any assay.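 48-hour exposure, single concentration, 96-well plates; percent growth endpoint where 0 means no net growth. Active: below 10.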 Active and inactive are the calls of the source.

Experiments:
Assay in all cases: NCI-60 one-dose screen, 48 h (100 = growth as untreated, 0 = no growth, -100 = all killed)
Details in all cases: 10 µM unless noted
NCI-H23 lung = test system: NCI-H23 lung
NCI-H226 lung = test system: NCI-H226 lung
NCI-H322M lung = test system: NCI-H322M lung
HOP-62 NSCLC = test system: HOP-62 NSCLC
NCI-H460 lung = test system: NCI-H460 lung
HOP-92 NSCLC = test system: HOP-92 NSCLC
NCI-H522 lung = test system: NCI-H522 lung
A549/ATCC NSCLC = test system: A549/ATCC NSCLC
786-0 renal = test system: 786-0 renal
COLO 205 colon = test system: COLO 205 colon
DU-145 prostate = test system: DU-145 prostate
MALME-3M melanoma = test system: MALME-3M melanoma
MDA-MB-231 breast = test system: MDA-MB-231 breast
RXF 393 renal = test system: RXF 393 renal
SF-268 CNS = test system: SF-268 CNS
SF-295 CNS = test system: SF-295 CNS
SF-539 CNS = test system: SF-539 CNS
UACC-257 melanoma = test system: UACC-257 melanoma
M14 melanoma = test system: M14 melanoma
K-562 leukemia = test system: K-562 leukemia

Row | Structure (SMILES) | growth (NCI-H23 lung) | growth (NCI-H226 lung) | growth (NCI-H322M lung) | growth (HOP-62 NSCLC) | growth (NCI-H460 lung) | growth (HOP-92 NSCLC) | growth (NCI-H522 lung) | growth (A549/ATCC NSCLC) | growth (786-0 renal) | growth (COLO 205 colon) | growth (DU-145 prostate) | growth (MALME-3M melanoma) | growth (MDA-MB-231 breast) | growth (RXF 393 renal) | growth (SF-268 CNS) | growth (SF-295 CNS) | growth (SF-539 CNS) | growth (UACC-257 melanoma) | growth (M14 melanoma) | growth (K-562 leukemia)
1 | C=C1C(=O)O[C@H]2[C@H]1CC/C(COC(=O)NC1CCC(O)CC1)=C\CC[C@@]1(C)O[C@@H]21 (stereo not given in full) | 58.3% (inactive) and 50.6% (inactive) | 85.5% (inactive) and 95% (inactive) | 105% (inactive) and 98.6% (inactive) | 97% (inactive) and 97.4% (inactive) | 100% (inactive) and 96.7% (inactive) | 71.6% (inactive) and 54.6% (inactive) | -2.94% (active) and -11.8% (active) | 91.7% (inactive) and 87.8% (inactive) | 103% (inactive) and 99.6% (inactive) | 44.9% (inactive) and 41.7% (inactive) | 38.7% (inactive) and 28.8% (inactive) | 72.6% (inactive) and 64.5% (inactive) | 60.8% (inactive) and 62.4% (inactive) | 54% (inactive) and 53.2% (inactive) | 93.2% (inactive) and 91.5% (inactive) | 96.6% (inactive) and 95.7% (inactive) | 71.9% (inactive) and 63.2% (inactive) | 65.6% (inactive) and 69.1% (inactive) | 85.4% (inactive) and 71.4% (inactive) | –
2 | NCCSC(C[N+](=O)[O-])c1ccccc1Cl (stereo not given) | 95.6% (inactive) | 99.1% (inactive) | 91.7% (inactive) | 106% (inactive) | 98.2% (inactive) | 102% (inactive) | 66.6% (inactive) | – | 101% (inactive) | 99.2% (inactive) | 37.6% (inactive) | 98.8% (inactive) | 115% (inactive) | 11% (inactive) | 84.8% (inactive) | 101% (inactive) | 94.6% (inactive) | -3.93% (active) | 74.4% (inactive) | -48.3% (active)
3 | CCOC(=O)Nc1ccc2c(c1)/C(=N\NC(N)=S)c1ccccc1-2 | 44.3% (inactive) and 62.6% (inactive) | 76% (inactive) and 81.1% (inactive) | 83.8% (inactive) and 94.9% (inactive) | 74.7% (inactive) and 77.6% (inactive) | 52% (inactive) and 58.4% (inactive) | 71.1% (inactive) | 76.9% (inactive) | 60% (inactive) and 57.6% (inactive) | 28% (inactive) and 53.7% (inactive) | 63.3% (inactive) and 88.3% (inactive) | 64.1% (inactive) and 84.3% (inactive) | 89.4% (inactive) | 32.7% (inactive) and 47.6% (inactive) | 8.9% (active) and 12.6% (inactive) | 78.6% (inactive) and 85.7% (inactive) | 3.9% (active) and 30% (inactive) | 13.8% (inactive) and 31% (inactive) | 41.9% (inactive) and 91.3% (inactive) | 42% (inactive) and 61.6% (inactive) | 33.9% (inactive)
4 | O=[N+]([O-])c1ccc2nc3c4ccccc4c4ccccc4c3nc2c1 | 81.8% (inactive) | 41.5% (inactive) | 92.6% (inactive) | 90% (inactive) | 68.4% (inactive) | 61% (inactive) | 67.2% (inactive) | 69.1% (inactive) | 88.6% (inactive) | 71.4% (inactive) | 100% (inactive) | 98.6% (inactive) | 70.2% (inactive) | 96% (inactive) | 78% (inactive) | 107% (inactive) | 91% (inactive) | 82.5% (inactive) | 90.3% (inactive) | 67.4% (inactive)
5 | Fc1ccccc1Nc1n[nH]c(=S)s1 | 108% (inactive) | 107% (inactive) | 128% (inactive) | 108% (inactive) | 109% (inactive) | 100% (inactive) | 108% (inactive) | – | 101% (inactive) | 108% (inactive) | 110% (inactive) | 127% (inactive) | 109% (inactive) | 116% (inactive) | 91.5% (inactive) | 126% (inactive) | 105% (inactive) | 103% (inactive) | 109% (inactive) | 107% (inactive)
6 | CCN(CC)CCNc1cc(-c2cccc(OC(F)(F)F)c2)nc2ccc(N3CCCC3)cc12 | 65.9% (inactive) and -7.71% (active) and 34.2% (inactive) | 74.3% (inactive) and 47.8% (inactive) and 63.7% (inactive) | 29.2% (inactive) and 18.9% (inactive) and 58.3% (inactive) | 51.6% (inactive) and 3.4% (active) and 34.8% (inactive) | 27.2% (inactive) and 0.777% (active) and 11.8% (inactive) | -83.3% (active) and -7.78% (active) and 20.8% (inactive) | 60.8% (inactive) and -30.5% (active) and 23% (inactive) | 55% (inactive) and 3.66% (active) and 29.9% (inactive) | -59.9% (active) and 1.27% (active) and 21.2% (inactive) | 32.5% (inactive) and -76.5% (active) and -46.9% (active) | 60.6% (inactive) and 19% (inactive) and 45.4% (inactive) | -50.9% (active) and -42.3% (active) and -14.1% (active) | 0.557% (active) and -6.72% (active) and -8.3% (active) | 16.3% (inactive) and -15.5% (active) and 34.2% (inactive) | 61.1% (inactive) and 18.8% (inactive) and 34.5% (inactive) | 72% (inactive) and -26.3% (active) and 35.1% (inactive) | 31.6% (inactive) and -38.2% (active) and 56.9% (inactive) | 62.5% (inactive) and -10.1% (active) and -0.682% (active) | -85.8% (active) and -56.6% (active) and -63.5% (active) | -23% (active) and -25.5% (active) and -21% (active)
7 | Nc1ccccc1Nc1ccccc1 | 100% (inactive) and 96.2% (inactive) | 98.8% (inactive) and 86.8% (inactive) | 86.5% (inactive) and 93% (inactive) | 103% (inactive) and 91.6% (inactive) | 94.5% (inactive) and 104% (inactive) | 136% (inactive) | 54% (inactive) and -2.1% (active) | 79.2% (inactive) | 90.8% (inactive) and 82.8% (inactive) | 125% (inactive) and 104% (inactive) | 100% (inactive) and 93.4% (inactive) | 117% (inactive) and 136% (inactive) | 82.1% (inactive) and 71.7% (inactive) | 122% (inactive) and 129% (inactive) | 90.4% (inactive) and 77.8% (inactive) | 98.4% (inactive) | 94.8% (inactive) and 78.5% (inactive) | 86.1% (inactive) and 115% (inactive) | 106% (inactive) and 102% (inactive) | 67.8% (inactive) and 85.5% (inactive)
8 | N/C(=N\N=C\c1ccc2c(c1)OCO2)N/N=C\c1ccc2c(c1)OCO2 | 109% (inactive) and 89% (inactive) | 106% (inactive) and 108% (inactive) | 108% (inactive) and 101% (inactive) | 115% (inactive) and 101% (inactive) | 104% (inactive) and 69.4% (inactive) | 99.8% (inactive) | 119% (inactive) and 108% (inactive) | 107% (inactive) and 108% (inactive) | 103% (inactive) and 88.6% (inactive) | 108% (inactive) and 94.5% (inactive) | 110% (inactive) and 83.9% (inactive) | 92.7% (inactive) | 107% (inactive) and 90.4% (inactive) | 110% (inactive) | 101% (inactive) and 76.2% (inactive) | 114% (inactive) and 121% (inactive) | 109% (inactive) and 113% (inactive) | 110% (inactive) and 97% (inactive) | 100% (inactive) and 59.7% (inactive) | 90.1% (inactive)
9 | Cc1cccc(/C=C\C(=O)c2ccccc2)c1 | 93.5% (inactive) and 101% (inactive) | 111% (inactive) and 95.5% (inactive) | 97% (inactive) and 93.7% (inactive) | 98.5% (inactive) and 111% (inactive) | 109% (inactive) and 100% (inactive) | 81.3% (inactive) | 95.3% (inactive) | 87.7% (inactive) and 92.8% (inactive) | 79.7% (inactive) | 112% (inactive) and 114% (inactive) | 99.9% (inactive) and 104% (inactive) | 91.5% (inactive) | 94% (inactive) and 110% (inactive) | 118% (inactive) and 96.8% (inactive) | 105% (inactive) and 99.5% (inactive) | 116% (inactive) and 95.7% (inactive) | 112% (inactive) and 108% (inactive) | 102% (inactive) and 109% (inactive) | 98.5% (inactive) | 67% (inactive) and 3.91% (active)
10 | COc1ccc2ccccc2c1/C=N/N1CCCCC1 | 97.2% (inactive) | 102% (inactive) | 105% (inactive) | 101% (inactive) | 109% (inactive) | 67.8% (inactive) | 86.9% (inactive) | 95.7% (inactive) | 96.1% (inactive) | 102% (inactive) | 108% (inactive) | – | 99.4% (inactive) | 100% (inactive) | – | 96.4% (inactive) | 89.5% (inactive) | 99.7% (inactive) | 108% (inactive) | 91.5% (inactive)
